From PubChem BioAssay
NALP3 yeast inh: blocks the NALP3 inflammasome reconstituted in yeast. Yeast reconstituted NLRP3/ASC/caspase-1, beta-gal luminescence, 24 h. inhibition, % at 10 µM. 0.39% of 330,000 active. AID 2825;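 active = inhibition of 50% or more; inactive = inhibition below 50%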;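 also: plate controls were induced DMSO wells for no effect and uninduced yeast grown without galactose for full effect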
PolyA inhibitor: inhibitors of polyadenylation in S. cerevisiae; S. cerevisiae SKY197-pL101 polyadenylation reporter, beta-gal luminescence; efflux-impaired pdr1/pdr3 knockout yeast; score 100 = 6 SD above DMSO; activity score, % at 12 µM; 0.02% of 300,000 active;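 active = lowest replicate activity score at least 50, where 100 means six control SD above control mean; inconclusive = lowest score under 50 but half or more replicates reach 50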;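 also: yeast exposed to compound for 9 h at 30 °C; higher score means more reporter readthrough which indicates perturbed polyadenylation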
NALP1 inh: NALP1 inhibition. 0.61% of 280,000 active. inhibition, % at 10 µM. S. cerevisiae NALP1/ASC/caspase-1 growth, X-gal OD620, 72 h; in the data active = inhibition mostly above about 24%, no sharp cut-off; inactive = mostly below about 32%
HDAC3 inh: blocks human histone deacetylase 3; recombinant HDAC3, fluorogenic peptide/trypsin coupled, fluorescence; inhibition, % at 8.3 µM; 0.15% of 320,000 active; AID 2718; in the data active = inhibition above about 26%, passing the limit was not always enough; inconclusive = no clear call, values can overlap the other calls
Target sequence (O15379 whole entry, looked up): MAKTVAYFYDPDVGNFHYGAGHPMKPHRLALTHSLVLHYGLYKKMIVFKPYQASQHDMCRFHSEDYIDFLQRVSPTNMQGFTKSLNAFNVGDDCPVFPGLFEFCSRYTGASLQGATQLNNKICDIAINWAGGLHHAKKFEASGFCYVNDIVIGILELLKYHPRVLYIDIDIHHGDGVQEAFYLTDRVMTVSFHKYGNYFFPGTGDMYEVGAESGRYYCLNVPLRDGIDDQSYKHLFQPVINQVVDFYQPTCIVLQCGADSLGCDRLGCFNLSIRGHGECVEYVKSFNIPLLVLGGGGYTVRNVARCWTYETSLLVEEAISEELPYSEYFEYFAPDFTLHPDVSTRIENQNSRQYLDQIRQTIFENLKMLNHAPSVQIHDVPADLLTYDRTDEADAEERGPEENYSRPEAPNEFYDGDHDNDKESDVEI
JMJD2C inh: inhibitors of human GASC-1 (JMJD2C) demethylase; GST-JMJD2C(1-420) H3K9me3 demethylation, DELFIA europium; 0.069% of 330,000 active; AID 2099; inhibition, % at 2.35 µM; Q9H3R0;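 active = more than half of a compound's replicate wells show inhibition beyond 50%, single wells judged on their own value; inconclusive = some, but no more than half, of replicates pass 50% inhibition; inactive = no replicate passes 50% inhibition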;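 also: signal counts dimethyl H3K9 product captured on neutravidin plate; 0% = median of DMSO wells and 100% = 0.3 times that DMSO median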
Efflux pump mplx: antifungal efflux pump inhibition, Nile Red retention; S. cerevisiae Candida pump triplex; inhibition, % at 10 µM; 0.44% of 330,000 active; AID 485275;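 active = plate passing quality check with inhibition over a set limit, or well fluorescence over plate mean plus 4 SD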;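 also: Nile Red retained in pooled yeast measured as flow cytometry median fluorescence; 0% = buffer negative control and 100% = Enniatin B positive control; higher means more Nile Red kept so more efflux inhibition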
NALP3 confirm: NALP3 inhibition confirmation in yeast; shares compounds with NALP3 yeast inh; yeast expressing human NALP3, luminescence; AID 435006; 81% of 1,300 active; inhibition, % at 10 µM; in the data active = inhibition above about 48%
Casp1-ASC yeast: caspase-1-ASC yeast counter-screen hit; shares compounds with NALP3 yeast inh; yeast expressing Caspase-1-ASC, luminescence counter screen; inhibition, % at 10 µM; 66% of 1,000 active; AID 488784
NALP3 retest: yeast NALP3 inhibition, confirmed on retest. shares compounds with NALP3 yeast inh. yeast expressing human NALP3, luminescence read-out. inhibition, % at 10 µM. 53% of 1,000 active. AID 488794
* = called active by the depositor. Only some compounds are listed: those with a hit (about 1.5% of all), similar ones and a draw of the others. Rule as the data show it, unless noted: active = inhibition above about 50%; inactive = the rest.

`CCc1nc2nc(C)c(NS(=O)(=O)c3ccc(Cl)s3)c(=O)n2[nH]1` gave NALP3 yeast inh -3, PolyA inhibitor -13, NALP1 inh -5, HDAC3 inh 0, JMJD2C inh -2 and Efflux pump mplx 1.
Screening NCCNC[C@@H]1COC2(CCCCCCCCCCC2)O1 returned NALP3 yeast inh 59*, PolyA inhibitor -24, NALP1 inh 27, HDAC3 inh 3, JMJD2C inh 1, Efflux pump mplx 0 and NALP3 confirm 74*.
O=C(NCc1ccc(F)cc1)c1cc(-c2cccs2)on1 was read as NALP3 yeast inh 51*, PolyA inhibitor -22, NALP1 inh 12, HDAC3 inh -3, JMJD2C inh -3, Efflux pump mplx 0, NALP3 confirm 69*, Casp1-ASC yeast 45 and NALP3 retest 37.
`CCCCOc1ccc(NC(=O)c2cnc(C)cn2)cc1` gave NALP3 yeast inh 21, PolyA inhibitor -6, NALP1 inh 45*, HDAC3 inh inconclusive, JMJD2C inh 9 and Efflux pump mplx 0.
`O=C(OCCCc1cc2ccccc2c(=O)o1)c1ccc2c(c1)OCO2` gave NALP3 yeast inh 53*, HDAC3 inh 6, JMJD2C inh 6, Efflux pump mplx 0, NALP3 confirm 37, Casp1-ASC yeast 30 and NALP3 retest 30.
`COc1cc(CNCCc2ccccc2)cc(Br)c1OCC(=O)Nc1ccccc1C` gave NALP3 yeast inh 54*, PolyA inhibitor 11, NALP1 inh 23, HDAC3 inh 3, JMJD2C inh -6, Efflux pump mplx 0, NALP3 confirm 44, Casp1-ASC yeast 36 and NALP3 retest 45.
For O=C(NC(=S)Nc1cccc([N+](=O)[O-])c1)c1ccco1 the results were NALP3 yeast inh 17, PolyA inhibitor 1, NALP1 inh 3, HDAC3 inh 9, JMJD2C inh 12 and Efflux pump mplx 0.
COc1ccc(N2CC(C(=O)Nc3nc4ccc(S(C)(=O)=O)cc4s3)CC2=O)cc1 (centres undefined) was read as NALP3 yeast inh 5, PolyA inhibitor 5, NALP1 inh 2, HDAC3 inh -10, JMJD2C inh 18 and Efflux pump mplx 0.
`CCc1ccc2c(c1)C(NC(C)=O)C(=O)N2CCN1CCOCC1` (centres undefined) gave NALP3 yeast inh 1, PolyA inhibitor 1, NALP1 inh 22, HDAC3 inh -1, JMJD2C inh 4 and Efflux pump mplx 0.
For O=C(N/N=C/c1ccccc1)c1c(O)c2ccccc2[nH]c1=O the results were NALP3 yeast inh 55*, PolyA inhibitor inconclusive, NALP1 inh 7, HDAC3 inh -2, JMJD2C inh 35, Efflux pump mplx 0 and NALP3 confirm 65*.
For O=C(COC(=O)c1ccccc1SCC(=O)N1CCCC1)NCc1ccccc1 the results were NALP3 yeast inh 17, PolyA inhibitor -5, HDAC3 inh 1, JMJD2C inh -12 and Efflux pump mplx 0.
For CCOc1cc(/C=N/Nc2cc(C)nc(-n3nc(C)cc3C)n2)ccc1O the results were NALP3 yeast inh 77*, PolyA inhibitor -18, NALP1 inh 5, HDAC3 inh 2, JMJD2C inh 21, Efflux pump mplx 0, NALP3 confirm 54*, Casp1-ASC yeast 19 and NALP3 retest 36.
CCS(=O)(=O)c1ccc2oc(Nc3ccc(OC)cc3)nc2c1 was read as NALP3 yeast inh -116, PolyA inhibitor 7, NALP1 inh -12, HDAC3 inh -2, JMJD2C inh -1, Efflux pump mplx 0 and NALP3 confirm -16.
Screening COc1ccc(N2CCN(C(=O)C3CCN(C(=O)c4cccc(Cl)c4)CC3)CC2)cc1 returned NALP3 yeast inh 12, PolyA inhibitor 0, NALP1 inh 14, HDAC3 inh 1, JMJD2C inh 7 and Efflux pump mplx 0.
CC(C)CCNC(=S)Nc1ccc([N+](=O)[O-])cc1 was read as NALP3 yeast inh 63*, PolyA inhibitor -1, NALP1 inh 92*, HDAC3 inh 11, JMJD2C inh 1, Efflux pump mplx 0 and NALP3 confirm -7.
CC(C)(c1cc(Br)c(O)c(Br)c1)c1cc(Br)c(O)c(Br)c1 was read as NALP3 yeast inh 53*, HDAC3 inh 5, JMJD2C inh 15, Efflux pump mplx 0 and NALP3 confirm 49*.
CC(C)C(NC(=O)c1c(F)cccc1F)C(=O)NCCc1ccc(S(N)(=O)=O)cc1 (centres undefined) was read as NALP3 yeast inh 9, PolyA inhibitor -2, NALP1 inh 8, HDAC3 inh 0, JMJD2C inh 11 and Efflux pump mplx 0.
For O=C1CSC(=S)N1c1cccc(O)c1 the results were NALP3 yeast inh 92*, PolyA inhibitor -16, NALP1 inh 96*, HDAC3 inh 0, JMJD2C inh -17, Efflux pump mplx 0, NALP3 confirm 93*, Casp1-ASC yeast 99* and NALP3 retest 96*.
For OC(CSc1ccccc1Cl)CN1CCN(c2ccccc2F)CC1 (centres undefined) the results were NALP3 yeast inh 24, PolyA inhibitor -25, NALP1 inh 44, HDAC3 inh 9, JMJD2C inh 2 and Efflux pump mplx 0.
CCOC(=O)N1CCC(N2C(=O)c3ccccc3C2Nc2ccc(S(=O)(=O)N(CC)CC)cc2)CC1 (centres undefined) was read as NALP3 yeast inh 2, PolyA inhibitor 12, NALP1 inh 3, HDAC3 inh 5, JMJD2C inh 13 and Efflux pump mplx 0.
For CCCCCNC(=O)C(=O)C1C(=O)Nc2ccccc21 (centres undefined) the results were NALP3 yeast inh 52*, PolyA inhibitor 6, JMJD2C inh 0, Efflux pump mplx 0, NALP3 confirm 71*, Casp1-ASC yeast 43 and NALP3 retest 51*.
`Cc1ccc(C(=O)NC(=C(Cl)Cl)S(=O)(=O)c2ccc(C)cc2)cc1` gave NALP3 yeast inh 31, PolyA inhibitor -24, NALP1 inh 30, HDAC3 inh -5, JMJD2C inh 7 and Efflux pump mplx 0.
`CC(C)CC(=O)Nc1ccc2c3c(cccc13)CC2` gave NALP3 yeast inh 23, PolyA inhibitor -2, NALP1 inh 14, HDAC3 inh -5, JMJD2C inh -2 and Efflux pump mplx 0.
Screening O=C(COC(=O)c1cccc(Br)c1)NCC1CCCO1 (centres undefined) returned NALP3 yeast inh 10, HDAC3 inh -7, JMJD2C inh 1 and Efflux pump mplx 0.
